Experimental data as given in PubChem BioAssay (NCI).
Values joined by “and” are separate entries in the source; they are usually repeats but may differ in a detail not shown here. Equal values may be shown once. Compounds without any hit were thinned out: in the full panel of roughly 79,000, 15% have a hit. Unmarked numbers belong to inactive results. Active and inactive are the calls of the source. No stated cut-off is given here; in the data, active means growth inhibition above about 70%; inactive means the rest.

Legend:
[1] = NCI Yeast Anticancer Drug Screen. Data for the rad50 strain (AID 155);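 further: 0% = growth of vehicle-only cultures of the same strain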; conditions: S. cerevisiae rad50 strain growth inhibition, stronger effect = higher value; at 50.0 µM unless noted
How it was run: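 Genetically altered yeast (DNA repair pathway); compound treatment; growth inhibition vs vehicle ctrl.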

[2] = NCI Yeast Anticancer Drug Screen. Data for the mec2-1 strain (AID 157); conditions: S. cerevisiae mec2-1 strain, stronger effect = higher value; at 50.0 µM unless noted
How it was run: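 Test agents were screened against the mec2-1 yeast strain, with defined DNA repair or cell cycle alteration. Growth was scored as inhibition against vehicle-only controls.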

[3] = NCI Yeast Anticancer Drug Screen. Data for the sgs1 mgt1 strain (AID 161);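 further: 0% = growth of cultures given vehicle only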; conditions: S. cerevisiae sgs1 mgt1 strain, stronger effect = higher value; at 50.0 µM unless noted
How it was run: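 Mutant yeast exposed to compound; growth scored against vehicle-only wells.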

[4] = NCI Yeast Anticancer Drug Screen. Data for the cln2 rad14 strain (AID 165);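 further: 0% = growth equal to vehicle treated cultures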; conditions: S. cerevisiae cln2 rad14 strain, stronger effect = higher value; at 50.0 µM unless noted
How it was run: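 Growth of compound-exposed yeast (cln2 rad14 genotype) measured and expressed as inhibition relative to vehicle.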

[5] = NCI Yeast Anticancer Drug Screen. Data for the bub3 strain (AID 167); conditions: S. cerevisiae bub3 mutant strain, stronger effect = higher value; at 50.0 µM unless noted
How it was run: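 Yeast carrying a defined mutation is treated with each compound, and growth is compared with that of vehicle-exposed cells to give inhibition.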

[6] = NCI Yeast Anticancer Drug Screen. Data for the mlh1 rad18 strain (AID 175); conditions: S. cerevisiae mlh1 rad18 strain growth inhibition, stronger effect = higher value; at 50.0 µM unless noted
How it was run: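 In this whole-cell yeast screen, a strain with altered DNA damage repair is challenged with compound, and its growth is measured against matched vehicle-treated controls.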

Row | SMILES | growth inhibition [1] | growth inhibition [2] | growth inhibition [3] | growth inhibition [4] | growth inhibition [5] | growth inhibition [6]
1 | COC(C)(/C(C)=N/O)c1ccc(-c2ccccc2)cc1 (stereo unspecified) | 7.85% | -7.95% | 2.8% | -0.65% | 16.6% | 19.7%
2 | NC(=S)C(=S)N=Cc1c(O)c2ccccc2oc1=O | 39.3% | 29.9% | 63.1% | 18.9% | 23.1% | 40.5%
3 | COc1ccc(C(NC(N)=O)c2cc3c(cc2OC(C)=O)OCO3)cc1 (stereo unspecified) | -7.25% | -1.95% | -6.65% | -9.05% | 5.7% | -0.4%
4 | CCOC(=O)C1CC2OC2CC1C(=O)OCC (stereo unspecified) | 0.55% | -36.9% | -15.2% | 12.4% | -1.9% | -33.2%
5 | CCOC(=O)C1=CC(C(=O)OCC)=C2C=CC=C3C=CC=C1N32 | 7.75% | 8.7% | 25.9% | -1.65% | -18% | -2.95%
6 | O=C(O)C1CCc2ccccc21 (stereo unspecified) | -15.8% | -46.5% | -15.2% | -12.2% | -26.6% | -20.1%
7 | CN(C)C1=C(Cl)C(=O)C(=O)c2cccnc21 | 32.3% | -2.9% | 21.4% | 5.2% | -16.4% | 38.4%
8 | NC1CCC[C@@H](O)[C@H]1O (stereo partly specified) | -4.9% | 22.9% | 8.7% | -7.1% | 9.6% | -0.55%
9 | CC(=O)Nc1cc(C)cc(CO)c1C | 13.6% | -3.05% | -10.1% | -23.6% | -1.15% | -26.6%
10 | Cc1sc2ccccc2[n+]1CCC(=O)O | -23.1% | -14% | -38.6% | -72.8% | -14.8% | -7.65%
11 | Cc1ccc(C2=Nc3ccccc3NC(=O)C2)cc1 | -2.6% | -20.1% | -12.6% | 22.2% | -7.35% | -17.9%
12 | CCOC(=O)C(SC(S(=O)(=O)c1ccccc1)S(=O)(=O)c1ccccc1)C(=O)OCC | 33.3% | -1.75% | 21.2% | 21.6% | -2.05% | 25.6%
13 | CC(=O)Nc1ccc(N(C)C)cc1 | 0.15% | -3.4% | 0.55% | 10.2% | 14.7% | -7.85%
14 | O=c1[nH]c(=O)n(C2OC(CO)C(O)C2O)c2ccccc12 (stereo unspecified) | 8.3% | -6.4% | -8% | -2% | -5.45% | 3.8%
15 | CC(=O)Nc1ccn(C2OC(CO)C(O)C2O)c(=O)n1 (stereo unspecified) | -3.6% | 26.9% | 0.05% | 31.1% | -11.6% | 8.3%
16 | OCCCNCc1ccccn1 | 7.25% | -13.7% | -20.4% | 22.2% | -12.2% | -16.6%
17 | CCCCC(O)CCC (stereo unspecified) | -30.4% | -52.4% | -24.8% | 4.85% | -48.7% | -33.5%
18 | CC(=O)CCn1[nH]c(=O)c2ccccc2c1=O | -2.05% | 7.35% | 1.6% | 7.9% | -3.15% | 10.9%
19 | N=C(N)SCCc1cn2ccccc2n1 | -5.45% | -45.9% | -17.1% | 3.65% | -15.8% | 1.05%
20 | CN(C)c1ccc(C(c2ccc(N(C)C)cc2)c2ccc([N+](=O)[O-])cc2)cc1 | -3.75% | -35.7% | -48.3% | 8.3% | 39% | -16.8%
21 | CC1=CSC2=NCCCCN12 | -9.5% | 2.3% | 13.3% | 8.55% | 18.2% | 16.1%

Row | SMILES | growth inhibition [1] | growth inhibition [2] | growth inhibition [3] | growth inhibition [4] | growth inhibition [5] | growth inhibition [6]
22 | CN(C)c1ccc(/C=C/C(=O)N[C@@H]2C(=O)N3[C@@H]2SC(C)(C)[C@@H]3C(=O)O)cc1 | -10.3% | -10.8% | -11.9% | 6.35% | -12.8% | 12.8%
23 | COc1ccc(C=NCC(OC)OC)cc1OCc1ccccc1 | -14.9% | 7.15% | 14% | -16.4% | -3.05% | 12.4%
24 | C=CCc1cc2c(C)cc(=O)oc2c(C)c1OC(C)=O | -4.1% | -23.8% | -1.1% | 13.1% | -25.9% | -2.45%
25 | O=C(O)c1cccnc1C(=O)O | -23.8% and 10.8% | -8.85% and -5.35% | 2.65% and -2.2% | -30.2% and 10.3% | -12% and -28.2% | 3.9% and 8.65%
26 | CCOC(Nc1cc(Cl)cc(Cl)c1)C(=O)c1ccccc1 (stereo unspecified) | -1.9% | -0.7% | -9.8% | -3.05% | 4.05% | -5.65%
27 | Cc1ccc(C)c(NC(=O)NC(C)(C)C)c1 | -0.2% | -22.4% | -2.7% | -55.1% | -5.65% | -4.5%
28 | N#CCSc1ncnc2nc[nH]c12 | 4.25% | 1.65% | -5.95% | 5.6% | 4.8% | 0.15%
29 | COC(=O)C(CCSC)NC(=O)C1CSC(C)(C)N1C=O (stereo unspecified) | 0.65% | 0.2% | 39.2% | -1.85% | 44.5% | -1.85%
30 | O=CC(CO)C(C=O)n1ncc2ccccc21 (stereo unspecified) | 30.2% | 7.7% | 28.3% | 9.55% | 13.3% | 30.8%
31 | O=c1c2ccccc2[nH]c(=S)n1CCc1ccccn1 | 2.35% | 6.9% | 64.6% | 8.55% | 14.3% | -7.65%
32 | FC(F)(F)C1CCCCC1[Si](C1CCCCC1C(F)(F)F)C1CCCCC1C(F)(F)F (stereo unspecified) | 32.8% | -11.2% | 13.7% | 10.5% | -5.55% | 5.7%
33 | CSc1ccc(NC(=O)Nc2cc(C)ccc2N=Nc2ccc(C)cc2)cc1 | -1.5% | -2.35% | -4.95% | -9.3% | -4.75% | 17.5%
34 | N#C/C(=C\c1ccco1)C1CCC([N+](=O)[O-])CC1 (stereo unspecified) | -5.05% | -1.5% | 4.35% | -101% | 2.85% | -4.85%
35 | [Cu+2].[NH-]CC(=O)NC(Cc1ccccc1)C(=O)O.[NH-]CC(=O)NC(Cc1ccccc1)C(=O)O (stereo unspecified) | 30.9% | 2.4% | 10.6% | 17.5% | 0.9% | 10.6%
36 | COc1cccc(N)c1N | 21.4% | -15.2% | -3.6% | 4.6% | -16.9% | -9.2%
37 | COC(=O)c1ccccc1NC(=O)c1c(-c2ccccc2Cl)noc1C | 72% (active) | 67.8% | 88.6% (active) | 46.9% | 77.2% (active) | 54.9%
38 | CC1OC(Cl)CC(NC(=O)C(F)(F)F)C1OC(=O)C(F)(F)F (stereo unspecified) | -0.55% | -1.7% | -5.55% | -17.8% | 14.2% | 13.9%
39 | O=C(O)CCc1cnc[nH]1 | -0.7% | -1.8% | 1.2% | 22.5% | 14.6% | 2.3%
40 | COc1ccc(CCC(=O)c2ccc(N)cc2)cc1 | -22.1% | -16.4% | -0.65% | -11.5% | -3.75% | -22.3%
41 | CN(C)C1=NS(=O)(=O)c2ccccc21 | -0.75% | 1% | -7.25% | -40.3% | 6.35% | 2.9%
